From PubChem
This is a sample that favours compounds with a hit; in the whole collection about 2.4% have one here.
HSF1 activator: increases HSF-1 driven luciferase reporter signal; NIH3T3-HGL HSF-1 luciferase reporter, MG132, 8 h; 100% = twice DMSO control signal; activation, % at 9 µM; hit rate 1.7% among 300,000;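 active means mean replicate activation of at least 50% with a set share of replicates each reaching 50%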;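 further: 0% = median of the neutral control wells and 100% = twice that signal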
NOD2 RIPK2 PPI: NOD2-RIPK2 protein interaction inhibition; hit rate 0.38% among 360,000; O43353; AID 624267; inhibition, % at 4.98 µM; CHO BLA complementation NOD2-RIPK2, CCF4 ratio; in the data active means inhibition above about 21%;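 further: 0% = vehicle only and 100% = reference blocker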
HSF1 inhib: HSF1 inhibition. NIH3T3-HGL HSE-luciferase, MG132-induced, luminescence 8 h; stronger effect = lower value. hit rate 0.77% among 300,000. activity change, negative = inhibition, % at 7.5 µM (by protocol);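 active means more than half of replicate wells show activity change below -50%, luminescence cut by over half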;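 further: luciferase reports HSF-1 transcriptional activity via heat shock element; 0% = median of DMSO wells and -100% = zero luminescence signal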
TLR4 MyD88 comp: blocks binding of human TLR4 to MyD88; HeLa CL3-4 TLR4/MyD88 BLA complementation, FRET ratio; inhibition, % at 8.4 µM; hit rate 0.18% among 200,000; in the data active means inhibition above about 25%;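 further: 0% = vehicle and 100% = reference inhibitor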
Target sequence (O00206 whole entry, looked up): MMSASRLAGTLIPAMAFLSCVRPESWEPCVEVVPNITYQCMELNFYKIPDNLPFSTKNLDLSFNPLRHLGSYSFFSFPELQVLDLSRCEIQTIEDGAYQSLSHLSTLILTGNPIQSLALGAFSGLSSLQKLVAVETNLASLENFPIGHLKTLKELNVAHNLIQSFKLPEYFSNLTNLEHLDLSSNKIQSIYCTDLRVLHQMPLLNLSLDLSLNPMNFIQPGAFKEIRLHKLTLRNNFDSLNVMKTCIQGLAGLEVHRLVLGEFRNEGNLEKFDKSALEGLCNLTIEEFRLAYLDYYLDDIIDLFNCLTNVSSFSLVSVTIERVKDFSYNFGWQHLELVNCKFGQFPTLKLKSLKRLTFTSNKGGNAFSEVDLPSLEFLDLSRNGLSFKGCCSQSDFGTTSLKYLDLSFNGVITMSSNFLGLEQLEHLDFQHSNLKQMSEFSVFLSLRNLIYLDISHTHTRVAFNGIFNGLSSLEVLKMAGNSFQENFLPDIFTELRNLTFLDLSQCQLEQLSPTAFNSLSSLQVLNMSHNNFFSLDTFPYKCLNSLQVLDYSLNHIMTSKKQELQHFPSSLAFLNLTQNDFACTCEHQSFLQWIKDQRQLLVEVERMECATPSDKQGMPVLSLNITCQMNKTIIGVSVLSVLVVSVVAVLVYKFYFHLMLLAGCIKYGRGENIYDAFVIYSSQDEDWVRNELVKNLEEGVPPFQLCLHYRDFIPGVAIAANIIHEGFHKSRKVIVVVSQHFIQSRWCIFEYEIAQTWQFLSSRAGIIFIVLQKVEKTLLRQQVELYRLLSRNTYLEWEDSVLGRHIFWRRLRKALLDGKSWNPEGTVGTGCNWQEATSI
Target sequence (Q99836 whole entry, looked up): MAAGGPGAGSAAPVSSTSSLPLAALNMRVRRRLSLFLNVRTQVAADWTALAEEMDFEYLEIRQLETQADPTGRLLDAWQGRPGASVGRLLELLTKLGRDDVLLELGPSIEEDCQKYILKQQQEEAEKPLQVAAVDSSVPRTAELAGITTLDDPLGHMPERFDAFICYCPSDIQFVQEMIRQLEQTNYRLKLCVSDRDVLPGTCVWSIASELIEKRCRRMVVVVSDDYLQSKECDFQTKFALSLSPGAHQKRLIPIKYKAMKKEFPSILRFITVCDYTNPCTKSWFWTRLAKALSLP
TLR9-MyD88 block: inhibitors of human TLR9-MyD88 binding; Q9NR96+Q99836; CHO BLA complementation TLR9-MyD88, CCF4 FRET ratio; inhibition, % at 4.98 µM; hit rate 0.21% among 340,000; AID 504734;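 active means inhibition above the mean over all tested compounds plus 3 SD, cut at about 21% in these data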;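 further: 0% = DMSO only wells and 100% = clavulanate BLA inhibitor control wells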
* = called active by the depositor; ? = inconclusive; . = not tested or not shown.

SMILES | HSF1 activator | NOD2 RIPK2 PPI | HSF1 inhib | TLR4 MyD88 comp | TLR9-MyD88 block
COc1ccc2oc(C(=O)OCC(=O)N(C)CC(=O)Nc3ccc(F)cc3)c(C)c2c1 | 13 | -4 | 7 | . | -4
CCOC(=O)C(C(=O)Cc1ccccc1)c1ccccc1 (stereo not drawn) | . | -10 | . | . | 5
N#CC(c1ccccc1)c1ccc([N+](=O)[O-])cc1 (stereo not drawn) | . | 8 | . | . | .
COc1ccc(C(=O)Nc2cc3c(cc2Cl)OCCCO3)cc1 | 53* | 0 | 39 | -14 | 2
O=C(NCCc1ccccc1F)C1C(=O)Nc2ccccc2C(=O)N1C1CCCCC1 (stereo not drawn) | . | -18 | . | . | .
CC(C)NC(=O)C1(C)CN(S(C)(=O)=O)CC(=O)N1CCc1ccccc1 (stereo not drawn) | . | 1 | . | . | .
O=C(CN1CC(=O)Oc2ccccc21)OCC(=O)c1cccc(Br)c1 | 53* | 8 | 31 | -1 | 4
NNC(=S)Nc1ccccc1Cl | -59 | 1 | -53* | 6 | -3
CC1(C(=O)Nc2cccc3c2CCCC3)CCN1C(=O)CCC1CCCC1 (stereo not drawn) | . | 10 | . | . | .
CC(Oc1ccccc1)C(=O)N(CCC1=CCCCC1)c1c(N)n(Cc2ccccc2)c(=O)[nH]c1=O (stereo not drawn) | 8 | -11 | 2 | . | -6
C(=N\Nc1nc(-c2ccccn2)nc2ccccc12)/c1ccccc1 | 160* | . | 111 | . | .
CC(C)CC(C(=O)Nc1cccc(O)c1)N1C(=O)c2ccccc2C1=O (stereo not drawn) | -67 | 3 | -59* | . | 4
Cc1ccc(N2C(=O)C3C4C=CC(CNC(=S)Nc5ccc(F)cc5)(O4)C3C2=O)cc1 (stereo not drawn) | 21 | -3 | 25 | -13 | -5
CC(=O)Nc1ccc(S(=O)(=O)NC2=C(N3CCN(c4ccc(F)cc4)CC3)C(=O)c3ccccc3C2=O)cc1 | 75* | -11 | 61 | -16 | -14
Cc1cc(/C=C2/C(=O)NN(c3ccccc3)C2=O)c(C)n1-c1ccc(O)cc1 | -69 | -9 | -69* | 8 | 4
O=C(Cn1cc(COc2ccc(Br)cc2[N+](=O)[O-])nn1)c1ccc(O)cc1 | . | -9 | . | . | -2
O=C(COc1ccc2cc(Br)ccc2c1Br)N1CCOCC1 | . | 7 | . | . | -6
CNc1c(N)c(=O)oc2ccccc12 | 34 | -3 | 10 | 11 | -1
O=C1C2CCCN2c2ccc(S(=O)(=O)N3CCOCC3)cc2N1Cc1ccccc1F (stereo not drawn) | 0 | -6 | 5 | 4 | -1
Cn1c(=O)c2c(nc(Oc3ccc4ccccc4c3)n2C)n(C)c1=O | -20 | -5 | -18 | 6 | -1
COc1cc([C@@H]2c3cc4c(cc3[C@H](O)[C@H]3COC(=O)[C@H]23)OCO4)cc(OC)c1OC | -74 | 2 | -69* | 20 | 8
COc1ccc(CNc2nc3c(c(=O)[nH]c(=O)n3C)n2Cc2ccccc2C)cc1 | -79 | -1 | -69* | -12 | 0
O=C(O)CCC(=O)Nc1ccc(-c2csc(Nc3cccc4ccccc34)n2)cc1 | . | 0 | . | . | 3
Cc1cc(=O)[nH]c(-n2ncc(C#N)c2N)n1 | 69* | -1 | 27 | 4 | 9
O=C(COC(=O)C1CC1)NCc1ccc(Cl)cc1Cl | . | 0 | . | . | -3
SMILES | HSF1 activator | NOD2 RIPK2 PPI | HSF1 inhib | TLR4 MyD88 comp | TLR9-MyD88 block
COc1ccc2c(c1)C(CC(=O)NN)CCC2 (stereo not drawn) | . | 12 | . | . | -12
O=[N+]([O-])c1cc(-c2ncccn2)c([N+](=O)[O-])s1 | 97* | 7 | 95 | 7 | 12
Cn1cc(CN2CCN(Cc3ccccc3)C(CCO)C2)c(-c2ccccc2)n1 (stereo not drawn) | -3 | -9 | 3 | 14 | -6
N#Cc1nc(-c2cccs2)oc1NCc1ccccc1 | 7 | 0 | 9 | -12 | 3
COC(=O)c1cc(=O)n(-c2ccc(F)cc2)c(=Nc2ccc(F)cc2)s1 | 57* | -2 | 48 | 5 | -14
CC(=O)c1cnn(-c2c(Cl)cc(Cl)cc2Cl)c1C | -64 | 3 | -59* | . | -1
Cc1cc2nc(Sc3c([N+](=O)[O-])nc(C)n3Cc3ccccc3)[nH]c2cc1C | 95* | -4 | 77 | -3 | -3
Cc1ccc(/C=N/NC(=O)c2ccc3c(c2)OCCO3)s1 | -11 | -6 | -6 | . | 5
NS(=O)(=O)c1ccc(N/C=C\C(=O)c2ccc(F)cc2)cc1 | 74* | -2 | 27 | -3 | -1
CCOc1ccccc1NC(=O)c1nc(S(=O)(=O)Cc2ccccc2)ncc1Cl | -83 | 15 | -83* | . | 9
CC(=O)Nc1ccc(C(=O)OCc2ccccc2Cl)cc1 | 21 | 7 | 13 | 2 | 0
Cc1ccc(-c2nc3c(Cl)cc(Cl)cc3c(=O)n2O)cc1 | 8 | -12 | 2 | . | 5
CC1(C)COC(/C=C/c2ccc([N+](=O)[O-])cc2)=N1 | 118* | -8 | 78 | -2 | -3
CCOC(=O)c1[nH]c(C)c(C(=O)NCCC2=CCCCC2)c1C | 61* | -2 | 36 | 2 | 5
Cc1cc2c(c(/C=C/C(=O)c3ccccc3)c1)OC1(C=C2)Oc2ccccc2C(=O)N1C (stereo not drawn) | 74* | -4 | 46 | -4 | 0
COC(=O)C1=NN(C(=O)c2ccccc2)C(O)(c2ccc([N+](=O)[O-])cc2)C1 (stereo not drawn) | 273* | 6 | 191 | . | -6
COc1ccc(C2CC(c3ccc4ccccc4c3)=NN2C(=O)COC(=O)C2CCC(=O)N2)cc1 (stereo not drawn) | ? | 6 | 5 | 1 | -3
CCCCNC(=O)c1ccc2c(SCC(=O)O)c3c(nc2c1)CCCC3 | 12 | -6 | -7 | -6 | -5
CC(C)(C)NC(=O)C(c1ccccc1)n1c(=O)c(-c2ccccc2)nc2ccccc21 (stereo not drawn) | . | -13 | . | . | .
COc1cc(NC(=O)CN(C)S(=O)(=O)c2ccc3c(c2)CC(C)N3C(C)=O)cc(OC)c1 (stereo not drawn) | -88 | 9 | -84* | . | 1
Cn1cc(CN2CCCC(CNS(=O)(=O)c3cccc4cccnc34)C2)cn1 (stereo not drawn) | -27 | -9 | -7 | . | -6
CSCCC(NS(=O)(=O)c1cccc(C(F)(F)F)c1)C(=O)N(C)CCOc1ccc(Cl)cc1 (stereo not drawn) | 65* | -4 | 34 | . | -1
CC1CC(C)CN(CC(=O)c2cccs2)C1 (stereo not drawn) | -11 | -17 | 7 | 10 | -6
CC(=O)Nc1ccc(C(=O)OCC(=O)Nc2ccccc2Sc2ccccc2)cc1 | 8 | 5 | -9 | 3 | -6
COc1cc(/C=C/C(=O)c2ccc(Cl)s2)cc(OC)c1O | 174* | 0 | 129 | 9 | 12
O=C(CN(c1cccc(C(F)(F)F)c1)S(=O)(=O)c1ccc(Cl)c([N+](=O)[O-])c1)NCc1ccccc1Cl | 66* | 18 | 36 | -2 | 4
Cc1nc2ccccn2c1-c1ccnn1S(=O)(=O)c1ccc(F)cc1 | -71 | -8 | -67* | . | -2
CCOC(=O)c1c(-c2ccc3ccccc3c2)csc1NC(=O)CCCC(=O)O | . | -8 | . | . | -4
